High-throughput results from PubChem BioAssay.
Marburg entry inh – qHTS for inhibitors of binding or entry into cells for Marburg Virus. Marburg virus pseudotyped entry inhibition, cell reporter. 1.8% of 300,000 active. Potency, µM (titrated, usually from 37.8 µM), for inactives: top-dose activity change, negative = inhibition, actives largely listed as inhibitors. AID 540276, 2011; calls by dose curve; tested in HEK293 cells; note: potency is the fitted concentration of half-maximal effect
FMDV inh – High Throughput Screening for Foot and Mouth Disease Virus Antivirals; 1.2% of 410,000 active; FMDV antiviral cell-based qHTS; AID 1159524, 2015; Potency, µM (doses to about 57.9 µM), for inactives: at the top dose activity change, negative = inhibition, usual class: inhibitors; calls by dose curve; tested in HEK293T cells; note: read-out not given here; potency is the fitted concentration of half-maximal effect; nearly all actives have a fitted effect of over 45% in size
Lassa entry inh – qHTS for Inhibitors of binding or entry into cells for Lassa Virus; Lassa virus pseudotype entry inhibition, cell reporter; Potency, µM (doses to about 37.9 µM), for inactives: at the highest dose activity change, negative = inhibition, hits mostly inhibitors; 1.2% of 300,000 active; calls by dose curve; tested in HEK293 cells; note: potency is the fitted concentration of half-maximal effect; nearly all actives have a fitted effect of over 50% in size
Vaccinia Venus – qHTS for Stage-Specific Inhibitors of Vaccinia Orthopoxvirus: Venus Reporter Primary qHTS; Vaccinia virus Venus reporter expression, fluorescence; Potency, µM (titrated, usually from 36.5 µM), for inactives: at the highest dose activity change, negative = inhibition, most hits filed as inhibitors; 0.46% of 330,000 active; AID 720580, 2013; calls by dose curve; tested in A549 cells; note: potency is the fitted concentration of half-maximal effect; nearly all actives have a fitted effect of over 30% in size
VACV mCherry inh – qHTS for Stage-Specific Inhibitors of Vaccinia Orthopoxvirus: mCherry Reporter Primary qHTS; Potency, µM (doses to about 36.5 µM), for the others: at the highest dose activity change, negative = inhibition, actives largely listed as inhibitors; Vaccinia virus mCherry reporter infection, fluorescence; 0.63% of 310,000 active; AID 720579, 2013; calls by dose curve; tested in A549 cells; note: potency is the fitted concentration of half-maximal effect; nearly all actives have a fitted effect of over 35% in size
HCMV inh – qHTS Assay for inhibitors of the human cytomegalovirus (HCMV); HFF cells, HCMV-luciferase reporter, 72 h; active compounds read low; activity change, negative = inhibition, % at 57.5 µM; 4.5% of 410,000 active; AID 1259415, 2018; in the data active = activity change below about -60%; inconclusive = no clear call, values can overlap the other calls; inactive = above about -39%
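Luciferase read-out from HCMV-luciferase-infected HFFs (MOI 1 PFU/cell) 72 h post infection at 37C; compounds added after 16 h cell attachment; activity normalized between buffer-only basal and Salinomycin (10uM) inhibitor controls.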
* = called active by the depositor; i = inactive; ? = inconclusive; nt = no result given; [ ] = remark or other dose. This is a sample that favours compounds with a hit; in the whole collection about 6.5% have one here. % is set by controls: 0 for no effect and ±100 for the full control effect.

SMILES	Marburg entry inh	FMDV inh	Lassa entry inh	Vaccinia Venus	VACV mCherry inh	HCMV inh
CCOc1ccc(C(=O)NC(=S)Nc2ccccc2N2CCC(C)CC2)cc1[N+](=O)[O-]	?	?	-23%	-9%	nt	-97*
O=C(Nc1ccccc1)Nc1cc(OCC(F)(F)F)cc(OCC(F)(F)F)c1	?	-20%	?	?	?	-100*
COc1ccc2c(c1)NC(c1ccc(OCC(C)C)cc1)=NC(c1ccncc1)=N2	-1%[46.1 µM]	14%	12%[46.1 µM]	-16%	-7%	12
C/C(=N\NC(=O)COc1cccc(C)c1)c1ccc2ccccc2c1O	nt	35%	nt	nt	nt	-77*
COc1ccc(-n2c(CN3CCN(c4ccccc4)CC3)nc3ccc([N+](=O)[O-])cc3c2=O)c(OC)c1	-15%[46.1 µM]	-8%	?	-5%	-9%	-79*
COc1ccc(F)cc1C(=O)C1CCCN(Cc2cnc(C)s2)C1 (configuration not stated)	nt	-18%	nt	nt	nt	-23
CCOc1ccc(CCNC(=O)c2cc3c(-c4ccccc4F)nn(C)c3s2)cc1OCC	?	?	?	?	?	-65*
CCn1c(/C(C#N)=N/O)nc2ccccc21	-5%	0%	1%	-17%	-6%	-6
CC(C)CC[n+]1ccccc1/C=C/c1ccc(N(C)C)cc1	?	?	?	i	i	-102*
CC(C)(C)NC(=O)C(c1ccc(O)cc1)N(C(=O)CCC(=O)Nc1nccs1)c1ccc(F)cc1 (configuration not stated)	2.2µM*	-7%	?	-9%	-1%	-13
COc1ccccc1C(=O)N(Cc1cc2cc3c(cc2nc1N(C)C)OCO3)CC1CCCO1 (configuration not stated)	nt	11%	nt	-3%	-8%	nt
c1cc2c(cn1)cnc1cscc12	-4%	13%	6%	nt	nt	-63*
CCCCn1c(N)c(N(CCOC)C(=O)CSc2ccccc2C)c(=O)[nH]c1=O	8%	3%	0%	-14%	i	1
CC(=O)Nc1ccc(S(=O)(=O)Nc2cccc3cccnc23)cc1	-9%[46.1 µM]	-12%	nt	-1%	-1%	-83*
Cc1cccc(C)c1Nc1nnc(SCc2cc([N+](=O)[O-])cc3c2OCOC3)s1	?	?	-3%	nt	nt	-24
CCC(C)C(=O)OC1CCC=C2C=CC(C)C(CCC3CC(O)CC(=O)O3)C21 (configuration not stated)	23%	-19%	21%	-16%	-21%	-97*
O=C1[C@H]2[C@H]3[C@H](O)[C@H](O)C/C(=N\OC[C@@H](O)COCc4ccco4)[C@H]3CC[C@H]2C(=O)N1Cc1ccccc1	-4%[14.2 µM]	nt	nt	nt	nt	nt
CC(C)C(=O)Nc1ccc2nc(SCC(=O)N3CCc4ccccc43)sc2c1	-19%[46.1 µM]	35µM*	-6%[46.1 µM]	-2%	-4%	-11
O=C(CSc1nc2ncccc2[nH]1)Nc1ccc2c(c1)OCO2	-3%[46.1 µM]	18%	18%	-8%	i	17
O=C(NCCCN1CCN(c2ccccc2F)CC1)C1CCN(S(=O)(=O)c2cccs2)CC1	-10%	?	-16%	nt	nt	-68*
CCCCn1c(C)csc1=Nc1cccnc1	-14%	-23%	2%	-14%	i	-63*
COc1ccc(N2CCN(C(=O)c3cc(-c4cccs4)nc4ccccc34)CC2)cc1	11µM*	16%	nt	-15%	-21%	-6
Nc1nc(Cl)cc(N2CCCC2)n1	8%[46.1 µM]	-10%	nt	-4%	-10%	131
CC1CCN(c2nc3c(S(=O)(=O)c4cccc(Cl)c4)nnn3c3ccsc23)CC1	nt	?	12%[46.1 µM]	-23%	-27%	-24
Fc1ccc(-n2ncc3c(N4CCC(Cc5ccccc5)CC4)ncnc32)cc1	nt	6%	?	-3%	6%	-3
SMILES	Marburg entry inh	FMDV inh	Lassa entry inh	Vaccinia Venus	VACV mCherry inh	HCMV inh
CCc1c(-c2ccccc2F)ncn1Cc1cccc(-c2ccccc2)c1	nt	?	nt	?	?	-71*
CCCC1=Nc2cc(C(=O)NCCCN(CC)CC)ccc2Sc2ccccc21	?	-23%	?	-12%	-12%	-11
C/C(=N/NC(=O)c1ccc(Cl)s1)c1ccc(NC(=O)COc2ccc(Cl)cc2)cc1	?	-16%	0%	-13%	i	-77*
O=C(CSCc1ccccc1)N/N=C/c1ccc(OCC(=O)N2CCCCC2)cc1	-8%	?	-10%	-14%	i	-68*
O=C(NCCCN1CCOCC1)c1cc2c(=O)[nH]c3ccccc3c2s1	10µM*	-18%	2%	-5%	-14%	78
Cc1ccc(C(=O)Nc2ncc(C)s2)o1	5%	31%	?	nt	nt	27
CCOc1ccc(S(=O)(=O)/N=C(/c2ccccc2)N(C)C)cc1	nt	33%	nt	nt	nt	-12
CC(CCCN(C)C)C(Cc1ccccc1)c1ccccc1 (configuration not stated)	?	-17%	?	-16%	-24%	-78*
CCOC(=O)c1c(C)oc2nc(C)nc(N3CCN(c4ccc(C)cc4C)CC3)c12	nt	9%	-11%[46.1 µM]	-9%	-12%	15
C=CCN=C1NC(c2cccc(C(F)(F)F)c2)C(C(=O)OC)=C(C)N1Cc1ccccc1 (configuration not stated)	-25%[14.2 µM]	nt	?	nt	nt	nt
COCCNC(=O)[C@@]1(Sc2ccc(OC)cc2)CC(=O)N[C@@H]1c1ccc(OC)cc1	nt	nt	nt	nt	nt	-12
CCOC(=O)c1c(CN(C)C)n(-c2ccccc2)c2cc(Br)c(OC)cc12	10µM*	-19%	?	?	0%	-30
Cc1ccc2nc(-c3ccc(NC(=O)COc4ccc(Cl)c(C)c4)cc3)sc2c1	nt	51%	11%[46.1 µM]	-3%	-6%	22
CCc1nc2sc3c(c2c(=O)n1NC(=O)CCl)CCCC3	-25%	?	2%	nt	nt	-74*
CCOC(=O)c1cnc(-n2nc(C)cc2C)nc1NC1CCCC1	11µM*	?	?	-16%[7.34 µM]	-14%[7.34 µM]	-108*
CO/N=C/c1ccc(N2CCN(C(=O)c3ccc(F)cc3)CC2)c([N+](=O)[O-])c1	?	20µM*	?	nt	nt	-29
Cc1ccc(-c2noc(CCC(=O)Nc3ccc(F)cc3Cl)n2)cc1	0%[46.1 µM]	14%	3%[46.1 µM]	-8%[7.34 µM]	-11%[7.34 µM]	0
COc1ccc(C(=O)Nc2nc3c(s2)CCc2cc(OC)ccc2-3)cc1	?	?	12%[46.1 µM]	-7%	-22%	-33
O=C(Nc1ccncc1)c1ccc2c(c1)OCCO2	-25%	-20%	-18%	-25%	nt	-13
